{"source": "the supplement of paper PMC11417369", "note": "± gives the standard deviation of the averaged measurements. In all, about 25,000 sequences were measured (“ln(normalized median fluorescence intensity)”: median about 7.9, highest 2% from about 11 on). This excerpt belongs to a sample that is enriched for the highest values."}
{"test_system": "PfAP2-I AP2 domain 3 (GST-tagged)", "test": "gcPBM binding intensity (ln(normalized median fluorescence intensity)); higher = stronger DNA binding", "in_short": "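Binding intensity values are the highest Masliner-normalised natural-log median intensity among replicate spots of either probe orientation. The binding step lasted 1 h in 1× PBS with 1% milk, 0.2 mg/ml BSA, 0.5% salmon testes DNA and 0.03% Triton X-100, using GST-tagged P. falciparum DNA-binding domains expressed in E. coli on an Agilent 4 × 180k array of primer-extended double-stranded 36-bp intergenic genomic probes plus negative controls. Alexa488 anti-GST antibody and a 488 nm scan detected bound protein.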"}
{"sequence": "ATTATATTTATGTTGGTGCATTATACATGAAATTTA", "gcPBM binding intensity (ln)": "11.5 ± 0.43"}
{"sequence": "ATTTTTATTCAGTTCACACACGCTTTAATATTATAT [CACACA_site3465]", "gcPBM binding intensity (ln)": "8.3 ± 0.58"}
{"sequence": "AACTATTTTATTATATGTACTTACGAATTTATAAAA [XGTACX_site5262]", "gcPBM binding intensity (ln)": "7.87 ± 0.35"}
{"sequence": "AAGATATCTAAGGAAATTAAACTACCAAAATATATA [TGCATGCA_negctrl_site338]", "gcPBM binding intensity (ln)": "7.39 ± 0.59"}
{"sequence": "ATTATCCATCAAAAGGTGCAAATTTTTAATTATAAA [GTGCAC_site9932]", "gcPBM binding intensity (ln)": "10.5 ± 0.49"}
{"sequence": "TTTCTTTCTTTCTTTTTTTAAATATTTTTTAAAAAT [TGCATGCA_negctrl_site206]", "gcPBM binding intensity (ln)": "7.98 ± 0.62"}
{"sequence": "TATAAACTTAATTTGAGTACTTAATAATAATTTTGT [XGTACX_site3730]", "gcPBM binding intensity (ln)": "7.38 ± 0.47"}
{"sequence": "ACCAATAATATACATACACACATAAAGGTTTATATA [CACACA_site315]", "gcPBM binding intensity (ln)": "7.95 ± 0.44"}
{"sequence": "AATTGTTCTATGATTTGTACACACTTTTTTTTAAAA [XGTACX_site5984]", "gcPBM binding intensity (ln)": "8.15 ± 0.52"}
{"sequence": "GAAATTTGTTATTGCACACAAATTTTTCTTTTTTTA [CACACA_site2339]", "gcPBM binding intensity (ln)": "10.14 ± 0.028"}
{"sequence": "AAATCGTGTACATTGACACACATAATTTTTTTTATA [CACACA_site2463]", "gcPBM binding intensity (ln)": "8.09 ± 0.38"}
{"sequence": "AGAAGAAAAGTAAAAAGTACATTATTCATGGCCTAT [XGTACX_site5601]", "gcPBM binding intensity (ln)": "7.46 ± 0.7"}
{"sequence": "TTTTTTCTTTTCAAGGTGCTTTATAAGAAAAAGGGA [GTGCAC_site9858]", "gcPBM binding intensity (ln)": "11.1 ± 0.89"}
{"sequence": "TTCTTCTGTTTTATTACACACCATTTTGTGGATACA [CACACA_site5181]", "gcPBM binding intensity (ln)": "8.38 ± 0.71"}
{"sequence": "ATGTAGATATATATATGTACTAATTAGTAGTTTACG [XGTACX_site6275]", "gcPBM binding intensity (ln)": "8 ± 0.41"}
{"sequence": "AAATGAATATTCATAGTGCAATATATAAATGAAAAT", "gcPBM binding intensity (ln)": "11 ± 0.38"}
{"sequence": "ACTTTTTATTTTTTACTATATATATATATATATATG [TGCATGCA_negctrl_site463]", "gcPBM binding intensity (ln)": "8.31 ± 0.44"}
{"sequence": "ATTGTTCTATGATTTGTACACACTTTTTTTTAAAAT [CACACA_site2825]", "gcPBM binding intensity (ln)": "8.43 ± 0.46"}
{"sequence": "AATATATTTTTTTTTTGTACATATTGTAAAATAATA [XGTACX_site6805]", "gcPBM binding intensity (ln)": "7.83 ± 0.22"}
{"sequence": "TTCATATTCGATAAAGTGCATTAATTTTATTTATCA", "gcPBM binding intensity (ln)": "11.3 ± 0.73"}
{"sequence": "AGAAACCTTGTTAGTTAGCATATATATATATATATA [CACACA_negctrl_site372]", "gcPBM binding intensity (ln)": "9.46 ± 0.46"}
{"sequence": "AAATAATTAGAAATAGTGCACATAATTAAGGGATAC", "gcPBM binding intensity (ln)": "11.5 ± 0.31"}
{"sequence": "TTTATATTTATGTAGGTGCATTTGTTTACAACATAT [GTGCAC_site9511]", "gcPBM binding intensity (ln)": "10.8 ± 0.71"}
{"sequence": "ATATGATCATAAAACACACACACAAAAAAAAAAAAA [CACACA_site1806]", "gcPBM binding intensity (ln)": "7.95 ± 0.75"}
{"sequence": "ATATTTTATTTTAATACACACAAGTTATATAACCAC [CACACA_site6508]", "gcPBM binding intensity (ln)": "8.19 ± 0.48"}
{"sequence": "TCTTTTACAAAAGCTATAACATTCACCACATTATAA [GTGCAC_negctrl_site133]", "gcPBM binding intensity (ln)": "7.68 ± 0.65"}
{"sequence": "ATATAATTAAAAACATGTACATATATATATATATAT [XGTACX_site2882]", "gcPBM binding intensity (ln)": "9.27 ± 0.2"}
{"sequence": "TTACAAAAATGTGGTTGTACACAAACAAAAAAAATA [XGTACX_site8506]", "gcPBM binding intensity (ln)": "8.35 ± 0.29"}
{"sequence": "TAAAATATTTCAAAGGTGCAATGATAATTTAAGACG [GTGCAC_site9609]", "gcPBM binding intensity (ln)": "10.6 ± 0.54"}
{"sequence": "ATTTTTTTTTAATGCAATATATTTTGAAAATTTTAT [CACACA_negctrl_site753]", "gcPBM binding intensity (ln)": "8.62 ± 0.27"}
{"sequence": "ACATATATTGTACATACACACCTATATAAATATCCT [CACACA_site7503]", "gcPBM binding intensity (ln)": "8.24 ± 0.54"}
{"sequence": "CACTTTAATTTATGCACACATATGGAACAACAGCCA [CACACA_site994]", "gcPBM binding intensity (ln)": "10.2 ± 0.38"}
{"sequence": "TCGTGGTTTTAATAAGTGCGCAATTTAAATATTTTT", "gcPBM binding intensity (ln)": "9.31 ± 0.18"}
{"sequence": "GTTCCAGGCATTCGTGCGCACAAATAGAAACAATTA [GTGCAC_site9824]", "gcPBM binding intensity (ln)": "11.15 ± 0.035"}
{"sequence": "AAAAAAAAAAAAAAAGTGCATTAATAAATTTTAATA", "gcPBM binding intensity (ln)": "11.5 ± 0.61"}
{"sequence": "AAAAAAATAAGGTGCACACAAAAAAAAAAAAAAAAA [CACACA_site812]", "gcPBM binding intensity (ln)": "10.9 ± 0.71"}
{"sequence": "ACAAAAAAATAAGGTGCACACAAAAAAAAAAAAAAA [CACACA_site8171]", "gcPBM binding intensity (ln)": "10.7 ± 0.76"}
{"sequence": "TTTTAAAGAAAATATTTTATCATTATTTTTTGTACT [CACACA_negctrl_site1648]", "gcPBM binding intensity (ln)": "7.41 ± 0.57"}
{"sequence": "TATTTAATTATATAAAATTAAATTTTTAATTCTTCC [CACACA_negctrl_site473]", "gcPBM binding intensity (ln)": "7.28 ± 0.53"}
{"sequence": "TGTAATGTTTACAACACACAAATTATAAATACAAAA [CACACA_site5047]", "gcPBM binding intensity (ln)": "7.67 ± 0.59"}
{"sequence": "AAAAGAAAATATATGTGTACTAAAATATATATATAT [XGTACX_site3817]", "gcPBM binding intensity (ln)": "9.455 ± 0.021"}
{"sequence": "TTTTGTTTCTATATAAGATGGAAATATAAACTTGTA [CACACA_negctrl_site82]", "gcPBM binding intensity (ln)": "7.64 ± 0.47"}
{"sequence": "TACCCTTGCATGTAGGTGCAATTTTTTTTTTTTTTT", "gcPBM binding intensity (ln)": "10.6 ± 0.35"}
{"sequence": "ATGTTTGAGCCTAAGGTGCATATAAAAATATATGTG [GTGCAC_site9690]", "gcPBM binding intensity (ln)": "11 ± 0.66"}
{"sequence": "TATAACATTTTTTTCAAAATAGCTTTAGAAATAAAG [CACACA_negctrl_site718]", "gcPBM binding intensity (ln)": "7.37 ± 0.54"}
{"sequence": "AATAATAATATATGTAGTACACATTTCCATTATGTT [XGTACX_site3708]", "gcPBM binding intensity (ln)": "7.75 ± 0.27"}
